Data taken from PubChem BioAssay AID1159580 (chemical genetic matrix, 2015).
Where “and” joins values, the source holds several entries; their conditions need not be identical. Identical values can stand only once. In all, about 5,500 compounds went through this assay and about 2,000 (36%) were called active. Inconclusive results (about 18%) are left out. The list shows a part of the results. A number with no mark means an inactive call. Cut-off read from the data, not from the text of the source: active = normalized growth mostly below about 0.91 (no sharp cut-off); inconclusive = no clear call, values can overlap the other calls; inactive = mostly above about 0.92.

Assay: chemical genetic growth profiling, strain panel (AID 1159580);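 note: tested at 20 µM; growth read once vehicle control cultures reached saturation at 30 °C; 1 = growth at the plate median or of vehicle wells; lower values mean less growth of the strain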
Settings: S. cerevisiae deletion strains, growth OD

Question: What does the source list for C#C[C@]1(O)CCC2C3CCC4=C(CCC(=O)C4)C3CC[C@@]21C (some centres undefined)?
Answer: normalized growth (locus YAL021C, strain ccr4, active compounds read low): 0.992; normalized growth (locus YAL026C, strain drs2, active compounds read low): 0.942; normalized growth (locus YAL030W, strain snc1, active compounds read low): 0.987; normalized growth (locus YBL061C, strain skt5, active compounds read low): 0.993; normalized growth (locus YBR009C, strain hhf1, active compounds read low): 0.941; normalized growth (locus YBR021W, strain FUR4, active compounds read low): 0.977; normalized growth (locus YBR023C, strain chs3, active compounds read low): 0.986; normalized growth (locus YBR171W, strain sec66, active compounds read low): 0.974; normalized growth (locus YBR229C, strain ROT2, active compounds read low): 1.01; normalized growth (locus YBR231C, strain swc5, active compounds read low): 1; normalized growth (locus YBR279W, strain paf1, active compounds read low): 0.982; normalized growth (locus YCL011C, strain gbp2, active compounds read low): 0.98; normalized growth (locus YCL016C, strain dcc1, active compounds read low): 0.994; normalized growth (locus YCL029C, strain bik1, active compounds read low): 1.01; normalized growth (locus YCL061C, strain MRC1, active compounds read low): 0.971; normalized growth (locus YCL069W, strain vba3, active compounds read low): 0.973; normalized growth (locus YCR088W, strain abp1, active compounds read low): 0.986; normalized growth (locus YDL005C, strain med2, active compounds read low): 0.982; normalized growth (locus YDL035C, strain GPR1, active compounds read low): 0.964; normalized growth (locus YDL040C, strain nat1, active compounds read low): 0.989; normalized growth (locus YDL074C, strain BRE1, active compounds read low): 1.03; normalized growth (locus YDL101C, strain DUN1, active compounds read low): 1; normalized growth (locus YDL134C, strain PPH21, active compounds read low): 0.981; normalized growth (locus YDL185W, strain tfp1, active compounds read low): 1; normalized growth (locus YDL192W, strain arf1, active compounds read low): 1.01; normalized growth (locus YDR001C, strain nth1, active compounds read low): 0.983; normalized growth (locus YDR069C, strain doa4, active compounds read low): 0.97; normalized growth (locus YDR101C, strain arx1, active compounds read low): 0.984; normalized growth (locus YDR137W, strain rgp1, active compounds read low): 0.807 (active); normalized growth (locus YDR150W, strain NUM1, active compounds read low): 1.03; normalized growth (locus YDR159W, strain sac3, active compounds read low): 0.915; normalized growth (locus YDR162C, strain NBP2, active compounds read low): 1.02; normalized growth (locus YDR195W, strain ref2): 1.07; normalized growth (locus YDR297W, strain sur2, active compounds read low): 0.985; normalized growth (locus YDR318W, strain mcm21, active compounds read low): 0.98; normalized growth (locus YDR334W, strain swr1, active compounds read low): 0.996; normalized growth (locus YDR335W, strain msn5, active compounds read low): 0.97; normalized growth (locus YDR388W, active compounds read low): 1; normalized growth (locus YDR392W, strain spt3, active compounds read low): 0.761; normalized growth (locus YDR502C, strain sam2, active compounds read low): 0.985; normalized growth (locus YEL003W, strain gim4, active compounds read low): 0.971; normalized growth (locus YEL037C, strain rad23, active compounds read low): 0.98; normalized growth (locus YEL061C, strain CIN8 (second series), active compounds read low): 0.969; normalized growth (locus YEL061C, strain CIN8, active compounds read low): 1.02; normalized growth (locus YER015W, strain faa2, active compounds read low): 0.994; normalized growth (locus YER016W, strain bim1, active compounds read low): 0.976; normalized growth (locus YER110C, active compounds read low): 1; normalized growth (locus YER111C, strain swi4, active compounds read low): 1; normalized growth (locus YER155C, strain BEM2 (second series), active compounds read low): 0.974; normalized growth (locus YER155C, strain BEM2, active compounds read low): 1.02; normalized growth (locus YER167W, strain BCK2, active compounds read low): 1.01; normalized growth (locus YFR010W, strain ubp6, active compounds read low): 0.98; normalized growth (locus YGL078C, strain dbp3, active compounds read low): 0.995; normalized growth (locus YGL086W, strain mad1, active compounds read low): 0.99; normalized growth (locus YGL167C, strain pmr1, active compounds read low): 0.984; normalized growth (locus YGL173C, strain kem1, active compounds read low): 0.957; normalized growth (locus YGL227W, strain vid30, active compounds read low): 0.98; normalized growth (locus YGL240W, strain doc1, active compounds read low): 0.949; normalized growth (locus YGL248W, strain PDE1, active compounds read low): 1; normalized growth (locus YGL253W, strain hxk2, active compounds read low): 0.962; normalized growth (locus YGR135W, strain pre9, active compounds read low): 0.981; normalized growth (locus YGR252W, strain gcn5, active compounds read low): 0.893; normalized growth (locus YHR013C, strain ard1, active compounds read low): 0.965; normalized growth (locus YHR027C, strain rpn1, active compounds read low): 0.984; normalized growth (locus YHR030C, strain SLT2, active compounds read low): 1.03 and 0.904; normalized growth (locus YHR079C, strain IRE1 (second series), active compounds read low): 0.999; normalized growth (locus YHR079C, strain IRE1, active compounds read low): 0.873; normalized growth (locus YHR094C, strain hxt1, active compounds read low): 0.997; normalized growth (locus YHR129C, strain ARP1, active compounds read low): 1.02; normalized growth (locus YHR142W, strain chs7, active compounds read low): 0.921; normalized growth (locus YHR200W, strain rpn10, active compounds read low): 1; normalized growth (locus YIL066C, strain RNR3, active compounds read low): 1.02; normalized growth (locus YIL073C, strain SPO22, active compounds read low): 0.968; normalized growth (locus YIL125W, strain kgd1, active compounds read low): 1; normalized growth (locus YIR030C, strain dcg1, active compounds read low): 1.02; normalized growth (locus YJL092W, strain hpr5, active compounds read low): 0.986; normalized growth (locus YJL095W, strain BCK1 (second series), active compounds read low): 0.991; normalized growth (locus YJL095W, strain BCK1, active compounds read low): 0.979 and 0.922; normalized growth (locus YJL115W, strain asf1, active compounds read low): 0.975; normalized growth (locus YJL129C, strain trk1, active compounds read low): 0.884; normalized growth (locus YJL134W, strain LCB3, active compounds read low): 1.02; normalized growth (locus YJL154C, strain vps35, active compounds read low): 0.97; normalized growth (locus YJL164C, strain tpk1, active compounds read low): 0.949; normalized growth (locus YJL166W, strain qcr8, active compounds read low): 0.97; normalized growth (locus YJL168C, strain set2, active compounds read low): 1; normalized growth (locus YJL187C, strain SWE1 (second series), active compounds read low): 1.01; normalized growth (locus YJL187C, strain SWE1, active compounds read low): 0.981; normalized growth (locus YJR043C, strain POL32, active compounds read low): 1.02; normalized growth (locus YJR066W, strain TOR1, active compounds read low): 0.886
